A short description of test [1]: small molecules captured by biotinylated probe aFSTL3 – biochemical, small-molecule microarray, fluorescence 635/667, stem cell growth factor project, primary screen (AID 1064).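 Also: measures binding of the biotinylated anti-FSTL3 antibody to printed compounds.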 The following applies: higher = more signal.
Test [2] is described as follows: binders from COS7 lysate, DM2A8 probe, primary screen, torsin A project, cell lysate, small-molecule microarray, fluorescence 635/667 (AID 1065). Particulars: higher = more signal, COS7 lysate expressing mutant human TOR1A.
Test [3] can be described thus: small molecules captured by biotinylated probe aFGF2 – biochemical, small-molecule microarray, fluorescence 635/667, stem cell growth factor project, primary screen (AID 1067).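 Also: measures binding of biotinylated aFGF2 protein to printed compounds on slides; z-score merges feature fluorescence and signal-to-noise across triplicate slides.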 The following applies: higher = more signal.
Test [4] is described as follows: small molecules captured by biotinylated probe aFGF10 – biochemical, small-molecule microarray, fluorescence 635/667, stem cell growth factor project, primary screen (AID 1071).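 Also: score merges 667 nm spot intensity and signal to noise from triplicate slides.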 Particulars: higher = more signal.
Test [5] concerns the target Neurogenic locus notch homolog protein 2 (Homo sapiens) (UniProt Q04721). Nature of the test: small molecules binding Notch2 protein – biochemical, small-molecule microarray, 635 nm fluorescence, stem cell growth factors, primary screen (AID 1073). The following applies: higher = more signal.
Test [6] concerns the target Pro-neuregulin-1, membrane-bound isoform (Homo sapiens) (UniProt Q02297). Description: small molecules binding neuregulin-1 protein – biochemical, small-molecule microarray, fluorescence 635/667, psychiatric disease protein project, primary screen (AID 1075).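 Also: score combines 667 nm spot fluorescence with signal to noise.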 The following applies: NRG1 binding, 635 nm fluorescence, higher = more signal.
Test [7] concerns Neuregulin-1 EGF-like domain. Nature of the test: small molecules binding NRG1 EGF domain – biochemical, small-molecule microarray, 635 nm fluorescence, primary screen (AID 1081).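 Also: binding of the protein to compounds printed on small-molecule microarray slides.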 Particulars: higher = more signal.
Test [8] is described as follows: FRG1 expression reporter modulators in myotubes – cell-based, C2C12 myotubes, firefly/Renilla luciferase, luminescence, FRG1 inhibition for FSHD, primary screen (AID 1084). The following applies: FRG1 promoter luciferase, higher = more signal, called active from +8 up or from −8 down.
Test [9] can be described thus: small molecules captured by biotinylated probe aFST – biochemical, small-molecule microarray, fluorescence 635/667, stem cell growth factor project, primary screen (AID 1086).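 Also: score merges 667 nm fluorescence with signal-to-noise of each printed compound spot.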 Particulars: higher = more signal.
The nature of test [10]: binders of probe aHhip on microarray, primary screen, stem cell growth factor project, biochemical, small-molecule microarray, fluorescence 635/667 (AID 1087).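 Also: score merges spot fluorescence at 667nm with spot signal to noise ratio.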 The following applies: higher = more signal.
The subject of test [11] is PRMT1 (protein arginine N-methyltransferase 1). Description: small molecules binding arginine methyltransferase PRMT1 – biochemical, small-molecule microarray, 635 nm fluorescence, primary screen (AID 1088).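 Also: binding of Prmt1 protein to compounds spotted on small-molecule microarray slides.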 Particulars: higher = more signal.
Test [12] in a line: growth effects on S. cerevisiae YJM789 – YJM789 clinical isolate, OD600, 24 h, basal, primary screen (AID 1089).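 Also: growth of clinical yeast isolate S. cerevisiae YJM 789 seeded 1000 cells per well; test concentration not given here.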 The following applies: higher = more signal, called active from +8 up or from −8 down.
The nature of test [13]: S. pombe growth modifiers, basal conditions – strain 972, OD600, 24 h, no modulator, primary screen (AID 1090).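 Also: basal condition with compound alone and no growth modifier present; test concentration not given here.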 The following applies: S. pombe 972 growth, higher = more signal, called active from +8 up or from −8 down.
The nature of test [14]: budding yeast growth modifiers under rapamycin – strain BY4716, OD600, 96 h, primary screen (AID 1091). Also: test concentration not given here. Particulars: S. cerevisiae BY4716 + rapamycin, higher = more signal, called active from +8 up or from −8 down.
Test [15] deals with Torsin-1A-interacting protein 2 (Homo sapiens) (UniProt Q8NFQ8). Nature of the test: small molecules binding lysate-expressed LULL1 – cell lysate, human LULL1 lysate, 635/667 nm fluorescence, primary screen (AID 1092).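 Also: score merges per-feature 667 nm fluorescence with signal-to-noise.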 The following applies: small-molecule microarray, hLULL1 lysate binding, 635 nm fluorescence; higher = more signal.
Test [16] in a line: optical density change of DRC41 E. coli – strain DRC41, OD650, 24 h, E. coli filamentation project, primary screen (AID 1093).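 Also: MC1000 strain lacking acrAB efflux and sulA so SOS filamentation is blocked; test concentration not given here.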 The following applies: E. coli DRC41 growth, higher = more signal, called active from +8 up or from −8 down.
Test [17] is described as follows: probe aLefty2 binding to arrayed compounds – biochemical, biotinylated probe, 635/667 nm fluorescence, primary screen (AID 1094).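 Also: score merges spot fluorescence near 667 nm with spot signal-to-noise ratio.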 The following applies: small-molecule microarray, higher = more signal.
For test [18], the system named is Noggin (protein binding on small-molecule microarray). Nature of the test: small molecules binding Noggin protein – biochemical, 635/667 nm fluorescence, primary screen (AID 1095).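 Also: score merges 667 nm feature fluorescence with signal to noise over triplicate slides.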 Particulars: 635 nm fluorescence, higher = more signal.
Test [19] has as its target Neurogenic locus notch homolog protein 3 (Homo sapiens) (UniProt Q9UM47). Description: small molecules binding NOTCH3 protein – biochemical, 635/667 nm fluorescence, primary screen (AID 1096). Particulars: small-molecule microarray, 635 nm fluorescence, higher = more signal.
Test [20] is described as follows: probe aEGFR binding to arrayed compounds – biochemical, biotinylated probe, 635/667 nm fluorescence, primary screen (AID 1097).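 Also: probe is a biotinylated anti-EGFR antibody binding compounds printed on slides; score combines fluorescence near 667 nm and signal to noise of each spot.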 Particulars: small-molecule microarray, higher = more signal.

The values that follow come from PubChem BioAssay.

Activity calls are given as the source filed them.

Sequence of Neurogenic locus notch homolog protein 2 (Homo sapiens) (Q04721 whole entry, looked up, canonical isoform): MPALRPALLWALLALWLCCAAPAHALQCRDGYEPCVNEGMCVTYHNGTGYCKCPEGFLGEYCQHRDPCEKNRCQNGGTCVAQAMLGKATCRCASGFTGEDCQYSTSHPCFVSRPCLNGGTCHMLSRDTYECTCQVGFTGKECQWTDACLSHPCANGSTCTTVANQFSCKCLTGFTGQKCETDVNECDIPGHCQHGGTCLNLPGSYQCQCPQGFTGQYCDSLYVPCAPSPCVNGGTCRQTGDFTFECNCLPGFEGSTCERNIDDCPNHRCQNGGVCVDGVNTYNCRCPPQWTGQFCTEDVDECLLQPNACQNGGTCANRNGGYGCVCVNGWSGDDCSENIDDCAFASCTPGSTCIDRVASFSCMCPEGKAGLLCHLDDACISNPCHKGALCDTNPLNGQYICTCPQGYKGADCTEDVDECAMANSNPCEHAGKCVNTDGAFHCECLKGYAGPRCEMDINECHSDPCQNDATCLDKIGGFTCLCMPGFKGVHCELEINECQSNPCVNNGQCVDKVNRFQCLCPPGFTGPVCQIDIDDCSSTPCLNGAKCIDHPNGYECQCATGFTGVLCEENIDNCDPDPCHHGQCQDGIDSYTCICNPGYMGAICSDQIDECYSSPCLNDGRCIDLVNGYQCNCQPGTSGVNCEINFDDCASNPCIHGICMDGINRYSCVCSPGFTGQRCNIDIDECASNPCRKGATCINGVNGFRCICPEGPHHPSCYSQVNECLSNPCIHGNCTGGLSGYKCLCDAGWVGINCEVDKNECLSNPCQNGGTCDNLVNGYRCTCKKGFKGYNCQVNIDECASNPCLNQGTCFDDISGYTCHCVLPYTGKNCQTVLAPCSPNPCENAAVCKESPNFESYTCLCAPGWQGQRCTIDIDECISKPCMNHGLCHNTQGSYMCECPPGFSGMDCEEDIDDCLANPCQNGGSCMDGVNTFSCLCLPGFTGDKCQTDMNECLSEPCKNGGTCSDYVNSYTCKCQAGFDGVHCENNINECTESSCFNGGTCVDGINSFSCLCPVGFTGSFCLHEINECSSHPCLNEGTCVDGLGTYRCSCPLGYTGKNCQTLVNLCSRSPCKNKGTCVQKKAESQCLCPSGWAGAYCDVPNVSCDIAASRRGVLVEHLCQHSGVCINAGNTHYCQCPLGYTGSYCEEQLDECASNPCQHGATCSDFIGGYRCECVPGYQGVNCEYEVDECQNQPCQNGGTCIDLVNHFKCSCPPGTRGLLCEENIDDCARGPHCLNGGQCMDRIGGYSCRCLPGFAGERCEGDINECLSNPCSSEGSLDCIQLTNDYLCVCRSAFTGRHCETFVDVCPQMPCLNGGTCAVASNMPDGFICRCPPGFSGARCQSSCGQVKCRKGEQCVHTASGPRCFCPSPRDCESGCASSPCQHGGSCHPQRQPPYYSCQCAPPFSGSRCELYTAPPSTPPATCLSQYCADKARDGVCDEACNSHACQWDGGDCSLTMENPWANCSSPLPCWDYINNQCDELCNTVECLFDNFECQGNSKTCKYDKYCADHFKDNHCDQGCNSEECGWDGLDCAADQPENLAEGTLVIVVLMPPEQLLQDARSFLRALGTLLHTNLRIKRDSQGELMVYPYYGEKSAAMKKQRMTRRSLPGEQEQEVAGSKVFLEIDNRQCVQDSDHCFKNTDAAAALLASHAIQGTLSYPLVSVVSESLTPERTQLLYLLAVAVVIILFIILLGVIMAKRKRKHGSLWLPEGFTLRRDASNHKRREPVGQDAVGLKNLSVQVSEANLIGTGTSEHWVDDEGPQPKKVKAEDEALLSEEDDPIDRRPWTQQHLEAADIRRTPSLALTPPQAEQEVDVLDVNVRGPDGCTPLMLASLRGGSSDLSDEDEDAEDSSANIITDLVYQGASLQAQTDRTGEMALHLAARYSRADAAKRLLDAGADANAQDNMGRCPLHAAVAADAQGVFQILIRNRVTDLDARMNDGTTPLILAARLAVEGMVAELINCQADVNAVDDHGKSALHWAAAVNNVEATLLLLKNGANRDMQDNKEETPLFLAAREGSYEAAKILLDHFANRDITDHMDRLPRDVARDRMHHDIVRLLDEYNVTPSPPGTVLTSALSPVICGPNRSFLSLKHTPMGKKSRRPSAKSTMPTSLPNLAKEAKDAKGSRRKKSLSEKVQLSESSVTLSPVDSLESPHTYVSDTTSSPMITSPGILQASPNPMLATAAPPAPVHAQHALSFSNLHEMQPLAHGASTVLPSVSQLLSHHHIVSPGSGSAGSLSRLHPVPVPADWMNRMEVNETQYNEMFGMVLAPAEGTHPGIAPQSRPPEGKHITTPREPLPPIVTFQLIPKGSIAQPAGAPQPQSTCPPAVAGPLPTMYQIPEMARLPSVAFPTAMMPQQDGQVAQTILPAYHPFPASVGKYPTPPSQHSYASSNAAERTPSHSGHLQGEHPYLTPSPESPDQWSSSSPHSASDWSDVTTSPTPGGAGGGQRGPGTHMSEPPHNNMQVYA
Sequence of Torsin-1A-interacting protein 2 (Homo sapiens) (Q8NFQ8 whole entry, looked up): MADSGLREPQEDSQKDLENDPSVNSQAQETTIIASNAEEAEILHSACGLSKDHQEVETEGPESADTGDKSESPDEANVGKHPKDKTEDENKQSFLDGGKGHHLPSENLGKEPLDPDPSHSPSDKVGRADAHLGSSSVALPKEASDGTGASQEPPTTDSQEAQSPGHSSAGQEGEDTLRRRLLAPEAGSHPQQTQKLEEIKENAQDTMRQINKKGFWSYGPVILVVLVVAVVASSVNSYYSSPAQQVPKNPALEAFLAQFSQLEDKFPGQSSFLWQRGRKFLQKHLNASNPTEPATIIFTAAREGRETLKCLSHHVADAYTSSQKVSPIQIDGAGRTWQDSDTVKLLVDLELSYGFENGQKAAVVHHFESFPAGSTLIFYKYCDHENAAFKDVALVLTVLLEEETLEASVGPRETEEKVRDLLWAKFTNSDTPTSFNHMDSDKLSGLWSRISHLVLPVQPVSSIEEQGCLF
Sequence of Pro-neuregulin-1, membrane-bound isoform (Homo sapiens) (Q02297 whole entry, looked up, the tested form may be a part, canonical isoform): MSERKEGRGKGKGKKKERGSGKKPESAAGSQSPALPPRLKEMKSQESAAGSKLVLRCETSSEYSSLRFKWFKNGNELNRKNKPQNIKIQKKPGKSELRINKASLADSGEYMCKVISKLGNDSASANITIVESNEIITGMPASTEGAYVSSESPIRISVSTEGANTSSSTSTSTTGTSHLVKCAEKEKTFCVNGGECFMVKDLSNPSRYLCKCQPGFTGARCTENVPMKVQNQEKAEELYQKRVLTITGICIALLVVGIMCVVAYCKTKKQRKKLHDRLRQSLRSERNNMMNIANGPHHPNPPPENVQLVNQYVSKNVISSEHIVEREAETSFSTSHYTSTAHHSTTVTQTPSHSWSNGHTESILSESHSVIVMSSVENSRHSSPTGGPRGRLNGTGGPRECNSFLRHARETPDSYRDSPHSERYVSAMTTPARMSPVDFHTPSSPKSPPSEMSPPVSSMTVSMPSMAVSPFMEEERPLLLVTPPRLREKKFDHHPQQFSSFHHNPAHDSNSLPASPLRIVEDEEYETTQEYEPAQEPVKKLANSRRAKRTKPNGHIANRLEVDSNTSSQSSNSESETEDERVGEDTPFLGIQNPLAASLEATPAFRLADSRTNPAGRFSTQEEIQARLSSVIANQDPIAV

In the case of `Cc1ccc(S[C@]2(C(=O)NC(C)C)CC(=O)N(Cc3ccccc3Cl)[C@@H]2c2ccc(CO)cc2I)cc1`, the composite z-score in test [1] is 0.319; in test [2] it was -0.756; in [3], -0.223; in test [4], -0.719; in test [5], -1.31; in test [6], 1.85. In addition, the composite z-score is 1.02 in [7]; -0.377 in test [9]; -0.0994 in test [10]; 1.14 in [11]; 1.81 in [15]; 0.0282 in [17]. Besides, the composite z-score was -0.28 in test [18], -0.317 in test [19] and -0.287 in test [20]. Also, the z-score in test [8] was -1.42 (inactive); in test [12], -1.59 (inactive); in test [13] it was -1.98 (inactive); in test [14], 0.239 (inactive); in test [16], 0.0987 (inactive).
Take `CC(C)(C)OC(=O)CC[C@@]1(C(=O)NCC(O)CO)N=C(c2ccc(OCCCO)cc2)O[C@@H]1c1ccccc1N=[N+]=[N-]` (stereo not given in full): the composite z-score was found to be 0.119 in test [1]; 1.11 in test [2]; 0.0599 in test [3]; 0.559 in [4]; 1.2 in test [5]; 1.97 in test [6]. Besides, the composite z-score in test [7] was 1.17; in test [9], 0.552; in test [10] it was -0.0618; in test [11], 1.54; in test [15], 3.76; in [17], 0.247. Further, the composite z-score in test [18] is 1.04; in test [19] it was 0.626; in test [20], 0.0773. In addition, the z-score in test [8] was 2.43 (inactive); in [12], 1.17 (inactive); in test [13], -1.74 (inactive); in [14], 4.99 (inactive); in test [16], 1.26 (inactive).
As for `C=CCN1C(=O)[C@@]2(O[C@@H](CCO)[C@H]([Si](C)(C)c3ccc(OC)cc3)[C@H]2C)c2cc(NC(=O)c3ccc(OC)cc3)ccc21`, the composite z-score was -0.114 in test [1]; 0.612 in test [2]; -0.0739 in test [3]; -0.0379 in test [4]; 0.454 in [5]; 0.213 in test [6]. In addition, the composite z-score was 0.949 in test [7]; 0.171 in [9]; -0.0003 in test [10]; 1.54 in [11]; 0.821 in [15]; -0.0977 in test [17]. Besides, the values for the composite z-score in test [18], in test [19] and in [20] were 1.37, 0.861 and -0.159, respectively. Further, the z-score is -0.797 (inactive) in test [8]; 0.411 (inactive) in test [12]; -2.29 (inactive) in test [13]; 1.02 (inactive) in [14]; 0.702 (inactive) in test [16].
Turning to `COC(=O)c1c(CC[C@@H](CO)NC(=O)N2CCC[C@H]2Cn2cc(-c3ccccn3)nn2)oc(C(C)=O)c1C(=O)OC`, the composite z-score is -0.508 in test [1]; -0.0298 in [2]; -0.1 in test [3]; 0.639 in test [4]; -0.357 in test [5]; 0.963 in test [6]. Further, the composite z-score in [7] was 0.808; in test [9], -0.0939; in test [10] it was -0.0427; in [11], 0.986; in test [15] it was 3.03; in [17] it was -0.155. Also, the composite z-score in test [18] was 0.81; in [19], -0.126; in [20] it was -0.13. In addition, the z-score in [8] is 0.634 (inactive); in [12], -0.833 (inactive); in test [13], 0.195 (inactive); in [14] it was -1.46 (inactive); in [16], 1.25 (inactive).
On to `CC(=O)NCCCC[C@@H]1NC(=O)[C@@H]2C[C@H](C(=O)NCCCCCCNC(=O)CS)[C@H](c3cccc(OCCO)c3)N2C1=O`, for which the composite z-score was 0.0659 in [1]; 0.311 in test [2]; -0.0212 in test [3]; 0.283 in test [4]; 0.149 in test [5]; 0.632 in [6]. The composite z-score in [7] was 1.24; in [9], 0.414; in test [10], -0.299; in test [11], 1.55; in [15], 2.03; in test [17], 0.498. Also, the composite z-score in test [18] is 0.452; in test [19] it was 0.249; in test [20], -0.112. Besides, the z-score in test [8] is 0.743 (inactive); in [12] it was -0.531 (inactive); in test [13], -0.507 (inactive); in test [14], -0.0963 (inactive); in test [16], -0.329 (inactive).
